The values below come from article PMC10668032, “Altered binding affinity of SIX1-Q177R correlates with enhanced WNT5A and WNT pathway effector expression in Wilms tumor”.

Whole data set: some 33,000 sequences, median “e-score” near -0.05, cut for the highest 2% near 0.38. The full list was thinned out, with the highest values kept by preference.

For this assay, the target named is T1, SIX1-Q177R homeodomain (human, UniProt Q15475 108-198, Q177R).
T1 sequence: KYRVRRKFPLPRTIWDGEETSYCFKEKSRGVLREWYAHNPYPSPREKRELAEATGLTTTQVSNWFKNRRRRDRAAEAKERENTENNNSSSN
Put plainly: universal protein binding microarray; Universal all-10-mer PBM (8x60K, AMADID 030236), 300 nM GST-tagged protein, Alexa Fluor 488 anti-GST; buffer, salt, pH and temperature not stated (as in Berger); high values mean tight binding. The conditions noted are these: protein: ivt; tags: N-terminal GST; dsDNA, one strand shown. The procedure, abridged: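 GST-tagged homeodomains were made by in vitro transcription/translation and quantified by anti-GST western blot against a recombinant GST standard curve. They were applied in duplicate at 300 nM final concentration to universal 'all 10-mer' protein binding microarrays (8×60K format). Binding was quantified as 8-mer E-scores with the Universal PBM Analysis Suite.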
ACACAACA: the binding signal came out at 0.268 ± 0.0457 E-score. The figure for ACTGGTAT is 0.2685 ± 0.000262 E-score. Under GTATCCGA stands 0.312 ± 0.0026 E-score; under ACCCCTGA, 0.2405 ± 0.00201 E-score; under CACGCTAC, 0.242 ± 0.0124 E-score.

In the case of CACACGAA, the binding signal was 0.217 ± 0.0302 E-score. On to CAACGCCG, for which the binding signal worked out at 0.164 ± 0.00575 E-score. The figure for ACGAGGGG is 0.208 ± 0.0082 E-score. The figure for CACACCCC is 0.402 ± 0.0285 E-score; for CGGGTACC it is 0.16 ± 0.0136 E-score; for CGTTTACA it is 0.154 ± 0.0251 E-score. Under CTTAACAC stands 0.435 ± 0.00897 E-score; under GAGTGCTA, 0.152 ± 0.00664 E-score.

For the sequence CCTGCACC, the binding signal is 0.16 ± 0.00461 E-score. CCGCCACA: the binding signal is 0.282 ± 0.0124 E-score.

Take CTATTTAC: the binding signal was 0.1742 ± 0.000191 E-score. Under TAGAGTAA stands 0.199 ± 0.00264 E-score; under ATGACCCC, 0.318 ± 0.0237 E-score. Under AACGTGTG stands 0.154 ± 0.0123 E-score; under GAACACTC, 0.374 ± 0.0139 E-score.

On to AGGTGTGG, for which the binding signal amounted to 0.371 ± 0.0242 E-score.

For ATGCACAC, the binding signal amounted to 0.289 ± 0.00704 E-score. Under ATTCGGGG stands 0.1763 ± 0.00138 E-score; under ACACGGGC, 0.4237 ± 0.000962 E-score; under CAACACCA, 0.4741 ± 0.00414 E-score. The figure for GTACACAC is 0.355 ± 0.0185 E-score; for CGGATCCA it is 0.232 ± 0.0264 E-score; for ACACTCAA it is 0.39 ± 0.0152 E-score. As for ATGACACG, the binding signal stood at 0.4485 ± 0.00163 E-score.

ACACTTAT: the binding signal is 0.349 ± 0.02 E-score. Under CGTGTCTC stands 0.338 ± 0.00573 E-score; under ATACACGC, 0.396 ± 0.0178 E-score. The figure for AACCCACC is 0.194 ± 0.0122 E-score; for GACACGTC it is 0.381 ± 0.00585 E-score; for GAACACGC it is 0.393 ± 0.0119 E-score. For the sequence ACCCCTAC, the binding signal came out at 0.294 ± 0.0164 E-score. The figure for CCGGTATC is 0.284 ± 0.0126 E-score; for CATCACAC it is 0.317 ± 0.0183 E-score. The figure for CGTGTAGC is 0.416 ± 0.0198 E-score. In the case of GTGGACAC, the binding signal was 0.419 ± 0.0259 E-score. CGACACGA: the binding signal was 0.421 ± 0.0189 E-score. The figure for ACCCGGGG is 0.297 ± 0.0213 E-score; for CACGTATA it is 0.2103 ± 0.000226 E-score; for ACTACCCG it is 0.204 ± 0.0121 E-score. Under CGACACTC stands 0.437 ± 0.00883 E-score; under GCACACCC, 0.396 ± 0.0314 E-score; under GGGTCAAC, 0.223 ± 0.0249 E-score. For CCCCCAAG, the binding signal came out at 0.227 ± 0.0377 E-score. For the sequence CGGTGCGC, the binding signal came out at 0.221 ± 0.0195 E-score. The figure for CCCTAAGA is 0.276 ± 0.0324 E-score; for GTATGACA it is 0.257 ± 0.00319 E-score. In the case of TCACAACA, the binding signal was found to be 0.195 ± 0.0326 E-score. The figure for AACACTAA is 0.336 ± 0.0111 E-score; for AGACACAC it is 0.316 ± 0.0332 E-score; for GGGGATCA it is 0.275 ± 0.0112 E-score. On to ACACTTCT, for which the binding signal turned out to be 0.374 ± 0.0413 E-score. Under CCCAGACA stands 0.16 ± 0.0032 E-score; under CCCGAGTA, 0.167 ± 0.00344 E-score. The figure for CACCGGTC is 0.21 ± 0.00979 E-score; for GGTGCAAC it is 0.272 ± 0.00472 E-score; for ACCAACGA it is 0.187 ± 0.00325 E-score.

On to CACCGTAC, for which the binding signal was found to be 0.365 ± 0.0199 E-score. Under AACCCACA stands 0.157 ± 0.00573 E-score. The figure for CGGGATAC is 0.281 ± 0.0031 E-score.

For the sequence AGGTGCTC, the binding signal was determined as 0.158 ± 0.0126 E-score.

With ACACCAGT, the binding signal turned out to be 0.48 ± 0.008 E-score. The figure for GTCGGATA is 0.292 ± 0.00296 E-score. The figure for AGTGTAAA is 0.402 ± 0.0464 E-score; for GGGGAGTA it is 0.256 ± 0.0126 E-score.

On to CACGGCCG, for which the binding signal was determined as 0.188 ± 0.00306 E-score. Under CGGTGCAA stands 0.259 ± 0.00579 E-score; under ACGCGGCG, 0.229 ± 0.0107 E-score; under AAACCCTA, 0.157 ± 0.0426 E-score.

As for GGGGGATA, the binding signal was found to be 0.2 ± 0.0198 E-score.

For AGACACGC, the binding signal was found to be 0.346 ± 0.00786 E-score.

In the case of CCCCGCAA, the binding signal was 0.17 ± 0.00535 E-score. In the case of CGGGTGTA, the binding signal came out at 0.47551 ± 0.00024 E-score.

With TACTCCCA, the binding signal was 0.16 ± 0.038 E-score.

On to GGGCGACA, for which the binding signal is 0.156 ± 0.0211 E-score. The figure for CAATACAC is 0.371 ± 0.0193 E-score; for ACGGGAGT it is 0.186 ± 0.00625 E-score; for CAGCACCA it is 0.182 ± 0.0218 E-score.

As to CACCTAAG, the binding signal was found to be 0.263 ± 0.00735 E-score. The figure for ATAACCCC is 0.266 ± 0.0237 E-score; for GTATCATA it is 0.29 ± 0.00996 E-score; for GGGGTACC it is 0.247 ± 0.0225 E-score. Under ACACATGG stands 0.185 ± 0.0286 E-score; under AAAGTGTC, 0.36 ± 0.0233 E-score; under AGGATCCC, 0.155 ± 0.0155 E-score.

ACACCGTA: the binding signal turned out to be 0.4704 ± 0.00388 E-score.

Consider CCCCCTTC, for which the binding signal amounted to 0.2098 ± 0.000417 E-score. The figure for ACACCGCC is 0.4737 ± 0.0034 E-score. Turning to ACCCACGA, the binding signal turned out to be 0.153 ± 0.0296 E-score. Under ACCGTTGG stands 0.2165 ± 0.000431 E-score.
